Screening data (PubChem)
Only some compounds are listed: those with a hit (about 3% of all), similar ones and a draw of the others.
CHT PAM = allosterically activates the human high affinity choline transporter. Q9GZV3. CHT-expressing cells, membrane potential dye, choline EC20; hits give high values; LV-AA mutant CHT in HEK293 cells. B-score at 10 µM. 310,000 compounds, 0.49% hits. AID 488977;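 active = initial fluorescence not abnormally high and integrated response B-score, plate-corrected, over 3 SD above library mean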
Target sequence (Q9GZV3 whole entry, looked up): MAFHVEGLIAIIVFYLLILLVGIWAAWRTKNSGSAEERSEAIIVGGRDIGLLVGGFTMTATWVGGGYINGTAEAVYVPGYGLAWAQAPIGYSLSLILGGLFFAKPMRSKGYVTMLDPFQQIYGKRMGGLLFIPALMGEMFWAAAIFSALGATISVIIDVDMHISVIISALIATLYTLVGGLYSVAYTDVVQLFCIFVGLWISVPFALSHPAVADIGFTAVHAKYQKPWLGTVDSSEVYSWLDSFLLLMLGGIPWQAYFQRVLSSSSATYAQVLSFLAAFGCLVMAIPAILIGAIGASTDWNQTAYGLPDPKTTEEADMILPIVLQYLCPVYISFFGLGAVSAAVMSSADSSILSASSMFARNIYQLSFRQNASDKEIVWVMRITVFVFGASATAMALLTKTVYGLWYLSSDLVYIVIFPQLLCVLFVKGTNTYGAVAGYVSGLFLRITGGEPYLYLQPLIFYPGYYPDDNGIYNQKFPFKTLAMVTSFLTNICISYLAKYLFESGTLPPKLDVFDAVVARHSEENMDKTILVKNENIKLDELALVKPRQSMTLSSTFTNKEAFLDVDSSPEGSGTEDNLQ
Bfl-1 A1 inh = inhibitors of the anti-apoptotic protein A1, read as caspase activation. MEF A1-2A-BIM cells, Caspase-Glo 3/7 luminescence, 3 h; percent of clofoctol response, vehicle zero. caspase activation, % (no concentration beside the values). 330,000 compounds, 0.066% hits;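 active = over half of replicate activation scores above 10%, or exactly half above 10 with the replicate mean above 10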
NALP3 yeast inh = inhibitors of NALP3 inflammasome in yeast | inhibition, % at 10 µM | 330,000 compounds, 0.39% hits | Yeast reconstituted NLRP3/ASC/caspase-1, beta-gal luminescence, 24 h;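 active = inhibition of 50% or more; inactive = inhibition below 50%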;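 note: plate controls were induced DMSO wells for no effect and uninduced yeast grown without galactose for full effect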
NALP1 inh = NALP1 inhibition. S. cerevisiae NALP1/ASC/caspase-1 growth, X-gal OD620, 72 h. AID 2071. inhibition, % at 10 µM. 280,000 compounds, 0.61% hits; in the data active = inhibition mostly above about 24%, no sharp cut-off; inactive = mostly below about 32%
Mot1-301 SUMO = inhibitors of SUMOylation pathway: yeast Mot1-301 growth rescue; S. cerevisiae Mot1-301 growth rescue, ATP luminescence, 38.5C; percent above DMSO median, 100 means doubled; growth rescue, % at 18.8 µM; 320,000 compounds, 1% hits; AID 2716;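 active = every valid replicate shows activation above 250% relative to neutral control wells; inactive = the rest, any valid replicate at or below 250%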;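 note: OY570 slx delta 5 strain wells were the positive control but not used for scaling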
CHT block = human CHT choline transport inhibition. 310,000 compounds, 0.86% hits. B-score at 10 µM. CHT-expressing cells, membrane potential dye, choline response; hits give low values;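 active = B-score over 3 SD under the library average, and starting fluorescence ratio not unusually high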;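 note: choline stimulus applied at its EC90 after an EC20 pre-addition; B-score computed on integrated fluorescence ratio after choline addition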
Yeast Mot1 SUMO = SUMO pathway inhibitors in yeast Mot1-301 growth; shares compounds with Mot1-301 SUMO; S. cerevisiae Mot1-301 galactose growth, ATP luminescence, 24 h; -100 = growth of slx-deleted rescue strain; growth activity, percent, % at 42 µM; 2,300 tested, under 10 active;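 active = Signal drops as the depositor expects, and the fitted half-maximal dose is no more than ten times the top valid tested dose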;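 note: more negative values mean stronger growth rescue toward the control strain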
CHT block conf = human CHT inhibition, confirmatory screen | shares compounds with CHT block | CHT-expressing cells, choline membrane potential dye; LV-to-AA substituted CHT, HEK293 cells | CHT activity remaining % of control (hits give low values), % at 10 µM | 2,400 compounds, 70% hits | AID 493221;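 active = choline transporter activity left, mean of duplicates at 10 µM, below buffer-only control mean minus 3 SD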;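 note: depolarization triggered by choline at its EC90 following an EC20 pre-addition; 0% = hemicholinium-3 full block and 100% = buffer-only control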
HEK293 CHT ctr = activity in parental HEK293 cells lacking CHT. shares compounds with CHT block. membrane potential dye, choline response; active = decrease or increase beyond buffer ±3SD. membrane potential ratio readout (active if shifted either direction beyond buffer ±3SD; no single direction) at 10 µM. 2,400 compounds, 4% hits. AID 493222;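 note: parental cells lack the transporter so any hit is non-specific; ratio is peak minus trough fluorescence over baseline after EC90 choline challenge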
CHT act confirm = human CHT activation, confirmatory screen | shares compounds with CHT PAM | CHT-expressing cells, membrane potential dye fluorescence (FDSS); % of choline EC20–EC90 response window; HEK293 expressing CHT LV-AA mutant; choline added at its EC20 | activation, % at 10 µM | 2,500 compounds, 91% hits;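 active = primary screen active, with duplicate mean activation above negative control mean plus 3 SD, cut at about 11% in these data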
HEK293 MP dye = CHT activator counter-screen hit in parental HEK293 cells | shares compounds with CHT PAM | membrane potential dye fluorescence (FDSS); measured after EC20 choline addition | ratio readout change at 10 µM, hits read low | 2,500 compounds, 62% hits;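 active = duplicate-averaged ratio beyond 3 SD from buffer wells, up or down, though filed actives are nearly all decreases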
Starred values were filed as active, the others as inactive.

For N=c1c2c(n(Cc3ccc(Cl)c(Cl)c3)c3c1CCC3)CCCC2 the results were CHT PAM 9.63*, Bfl-1 A1 inh 0.2, NALP3 yeast inh 7.5, NALP1 inh 9.8, Mot1-301 SUMO active, CHT block inactive, Yeast Mot1 SUMO 0.0, CHT act confirm 77.8* and HEK293 MP dye -39.2*.
Cc1cc(=O)oc2c3c(cc(OCC(=O)NC(C)C)c12)OC(C)(C)CC3 was read as CHT PAM inactive, Bfl-1 A1 inh 0.1, NALP1 inh -1.6, Mot1-301 SUMO 0.1 and CHT block inactive.
Screening O=C(NCCN1CCN(C(=O)c2ccc([N+](=O)[O-])cc2)CC1)C(=O)Nc1ccc(F)cc1 returned CHT PAM inactive, Bfl-1 A1 inh 0.2, NALP3 yeast inh -2.6, NALP1 inh 7.5, Mot1-301 SUMO -8.4 and CHT block inactive.
Screening NC(=O)C1=C[C@H](c2csc3ccccc23)C[C@H](OCCCCO)O1 returned CHT PAM inactive, Bfl-1 A1 inh 0.3, NALP3 yeast inh 18.0, NALP1 inh -4.3, Mot1-301 SUMO 6.3 and CHT block inactive.
Screening COCC(=O)n1nc(NCc2ccc(OC)cc2)nc1NCc1ccc(OC)cc1 returned CHT PAM inactive, Bfl-1 A1 inh 0.1, NALP3 yeast inh 16.6, NALP1 inh 0.1, Mot1-301 SUMO 394.4*, CHT block inactive, Yeast Mot1 SUMO 0.2, CHT act confirm 10.1* and HEK293 MP dye inactive.
CN(C(=O)c1ccc(F)cc1)c1ccc(OCC(=O)Nc2ccccc2C(=O)O)cc1 was read as Bfl-1 A1 inh inconclusive, NALP3 yeast inh 1.5 and Mot1-301 SUMO -16.5.
For CCN1C(=NCc2cccc(Cl)c2)N[C@@H](c2cccc(F)c2)C(C(=O)OC)=C1C the results were CHT PAM inactive, Bfl-1 A1 inh 0.2, NALP3 yeast inh 17.8, NALP1 inh 24.2, Mot1-301 SUMO 772.6*, CHT block inactive, Yeast Mot1 SUMO 0.3, CHT act confirm 0.9 and HEK293 MP dye inactive.
`O=C(CCSc1ccc(F)cc1)NNC(=O)c1ccccc1Cl` gave Bfl-1 A1 inh -2.0, NALP3 yeast inh 13.6 and Mot1-301 SUMO 2.5.
For COc1cccc(NC(=O)CN2CCN(c3ccccc3F)CC2)c1 the results were CHT PAM inactive, Bfl-1 A1 inh 0.3, NALP3 yeast inh 29.9, NALP1 inh 5.8, Mot1-301 SUMO 600.4*, CHT block -5.93*, Yeast Mot1 SUMO 0.4, CHT block conf inactive and HEK293 CHT ctr inactive.
Screening O=C1c2ccccc2C(=O)N1CCCCSc1nc2ccccc2c(=O)n1CCCN1CCOCC1 returned CHT PAM inactive, Bfl-1 A1 inh 1.2, NALP3 yeast inh -3.7, NALP1 inh 15.8, Mot1-301 SUMO active, CHT block inactive, Yeast Mot1 SUMO -0.5, CHT act confirm 34.9* and HEK293 MP dye inactive.
`Cc1cc[n+](CCC(=O)O)c2ccccc12` gave CHT PAM inactive, Bfl-1 A1 inh 0.0, NALP3 yeast inh 12.0, NALP1 inh 16.2, Mot1-301 SUMO -2.4 and CHT block inactive.
CC[n+]1c(/C=C(\C)SC)sc2ccccc21 was read as CHT PAM 7.35*, Bfl-1 A1 inh -0.8, NALP3 yeast inh 3.5, NALP1 inh -4.4, Mot1-301 SUMO 539.9*, CHT block inactive, Yeast Mot1 SUMO -0.5, CHT act confirm 58.3* and HEK293 MP dye -24.8*.
For CN(C)c1ccnc2sc3c(NCC(O)CO)ncnc3c12 (centres undefined) the results were CHT PAM 6.69*, Bfl-1 A1 inh 2.1, NALP3 yeast inh 11.6, NALP1 inh 30.4, Mot1-301 SUMO 616.5*, CHT block inactive, Yeast Mot1 SUMO 0.0, CHT act confirm 49.7* and HEK293 MP dye -44.3*.
Screening CC(CC12CC3CC(CC(C3)C1)C2)NCc1ccccc1O (centres undefined) returned CHT PAM inactive, Bfl-1 A1 inh 0.3, NALP3 yeast inh 29.9, NALP1 inh 27.0, Mot1-301 SUMO 1.9, CHT block inactive, CHT act confirm 4.7 and HEK293 MP dye inactive.
`CCCCCCCCCCOC(=O)Cn1c(COc2ccccc2OC)[n+](C)c2ccccc21` gave CHT PAM 19.3*, Bfl-1 A1 inh -0.6, NALP3 yeast inh 24.6, NALP1 inh 37.4*, Mot1-301 SUMO 835.5*, CHT block inactive, Yeast Mot1 SUMO 0.4, CHT act confirm 91.0* and HEK293 MP dye -37.4*.
O=C(NCC1CCCO1)C(=O)N/N=C/c1ccc(O)c(Cl)c1 (centres undefined) was read as CHT PAM inactive, Bfl-1 A1 inh 0.2, NALP3 yeast inh -22.8, NALP1 inh -6.0, Mot1-301 SUMO -8.0 and CHT block inactive.
CC(=O)CSc1ncnc2sc3c(c12)CCC(C)C3 (centres undefined) was read as CHT PAM inactive, Bfl-1 A1 inh 0.7, NALP3 yeast inh 15.2, NALP1 inh -6.1, Mot1-301 SUMO -1.8 and CHT block inactive.
For CC(C)C(OC(=O)c1ccccc1)c1nccc2ccccc12 (centres undefined) the results were CHT PAM inactive, Bfl-1 A1 inh 2.2, NALP3 yeast inh 12.9, Mot1-301 SUMO 173.6 and CHT block inactive.
`c1ccc(-c2nc(N3CCOCC3)c3ccccc3n2)nc1` gave CHT PAM 10*, Bfl-1 A1 inh 0.2, NALP3 yeast inh -0.6, NALP1 inh 7.5, Mot1-301 SUMO 480.5*, CHT block inactive, Yeast Mot1 SUMO -1.0, CHT act confirm 69.4* and HEK293 MP dye -82.9*.
